Laboratory results reported in PMC13083723 (Patterns, 2026).
The campaign covered roughly 5,400 compounds. About 190 (3.5%) showed an effect of 50% or more. The list comes from a sample in which strong results are over-represented; it also holds similar structures and randomly drawn compounds.

These compounds were tested on Vero-E6 (assay: primary screen, phospholipidosis by LipidTOX staining; higher = more effect of the substance). Conditions: 10 µM.
In short: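 Single-concentration screen at 10 μM, with DMSO 0.1 v/v % and amiodarone 10 μM as controls. Read-out is LipidTOX Red phospholipid staining, which tolerates aldehyde fixation, in Vero-E6 cells.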
For `CCCCCCCC(=O)N[C@H](CN1CCCC1)[C@H](O)c1ccc2c(c1)OCCO2`, the result_ITMP was 51.9%.
For `Cn1nc(C(C)(C)C)cc1C(=O)N[C@@H](Cc1cccc(Cl)c1)C(=O)NCC#N`, the result_ITMP was -8.49%.
Work on `CC(CN(C)C)CN1c2ccccc2Sc2ccc(C#N)cc21` (centres unmarked) yielded a result_ITMP of 42.4%.
`Nc1ncnc2c1nc(Br)n2[C@@H]1O[C@@H]2COP(=O)([O-])O[C@H]2[C@H]1O` gave a result_ITMP of 15.8%.
With `C[C@@H]1CCCN1CCc1cc2cc(-c3ccc(C#N)cc3)ccc2o1` the result_ITMP was 66.8%.
With `Clc1ccc(C2(c3ccc(-c4cn[nH]c4)cc3)CCNCC2)cc1` the result_ITMP was 96.9%.
For `CCC[C@@H]1C[C@@H](C(=O)N[C@H]([C@H]2O[C@H](SC)[C@H](O)[C@@H](O)[C@H]2O)[C@H](C)O)N(C)C1`, the result_ITMP was -3.49%.
`CC[C@]1(O)C[C@@H]2C[N@@](CCc3c([nH]c4ccccc34)[C@@](C(=O)OC)(c3cc4c(cc3OC)N(C=O)[C@H]3[C@@](O)(C(=O)OC)[C@H](OC(C)=O)[C@]5(CC)C=CCN6CC[C@]43[C@@H]65)C2)C1` gave a result_ITMP of 1.05%.
For `CN1CCN(CCCN2c3ccccc3Sc3ccc(S(=O)(=O)N(C)C)cc32)CC1`, the result_ITMP was 50.3%.
For `CCCC[C@H](NC(C)=O)C(=O)N[C@H]1CC(=O)NCCCC[C@@H](C(=O)O)NC(=O)[C@H](Cc2c[nH]c3ccccc23)NC(=O)[C@H](CCCNC(=N)N)NC(=O)[C@@H](Cc2ccccc2)NC(=O)[C@H](Cc2cnc[nH]2)NC1=O`, the result_ITMP was -3.41%.
`C[C@@H](O)[C@H]1C(=O)N2C(C(=O)[O-])=C(S[C@@H]3CN[C@H](C(=O)Nc4cccc(C(=O)O)c4)C3)[C@H](C)[C@H]12` was tested, and the result_ITMP was -0.24%.
Work on `Cc1cccc(C)c1-n1c(=O)c2cnc(Nc3ccc(N4CCN(C)CC4)cc3)nc2n2c3ccccc3nc12` yielded a result_ITMP of 81.7%.
In the case of `N=C(N)Nc1ccc2[nH]c3c(c2c1)C[C@@]1(O)C2Cc4ccc(O)c5c4[C@@]1(CCN2CC1CC1)[C@H]3O5`, the result_ITMP is reported as -0.46%.
Work on `c1ccc(CC(c2ccccc2)N2CCCCC2)cc1` (racemic) yielded a result_ITMP of 6.03%.
`CO[C@H]1/C=C/O[C@@]2(C)Oc3c(C)c(O)c4c(O)c(cc([O-])c4c3C2=O)NC(=O)/C(C)=C\C=C\C(C)[C@H](O)[C@@H](C)[C@@H](O)[C@@H](C)[C@H](OC(C)=O)[C@@H]1C` (some centres unmarked) was tested, and the result_ITMP was -1.11%.
`C[C@@H](O)[C@H]1C(=O)N2C(C(=O)[O-])=C([C@H]3CCCO3)S[C@H]12` showed a result_ITMP of -1.64%.
For `CC(C)NCC(O)COc1ccc(CC(N)=O)cc1` (centres unmarked) [R4A_0002533_001 / SPE_K44993696], the result_ITMP was -2.42%.
Compound `c1ccc([C@@H]2C[C@H]2NC2CCNCC2)cc1` has a result_ITMP of 27.9%.
With `O=C([O-])CCC(=O)OC[C@H](NC(=O)C(Cl)Cl)C(O)c1ccc([N+](=O)[O-])cc1` (some centres unmarked) the result_ITMP was 1.81%.
In the case of `CCN(CC)CCCN(c1ccccc1)C1Cc2ccccc2C1`, the result_ITMP is reported as 51.9%.
With `CCn1c(=O)/c(=C2\Sc3ccccc3N2C)s/c1=C/c1cccc[n+]1CC` the result_ITMP was -7.97%.
Compound `COC1/C=C\OC2(C)Oc3c(C)c(O)c4c(O)c(cc([O-])c4c3C2=O)NC(=O)/C(C)=C\C=C/C(C)C(O)C(C)C(O)C(C)C(OC(C)=O)C1C` (centres unmarked) has a result_ITMP of -0.32%.
`COC(=O)[C@@]12OC[C@]34[C@H]([C@@H](O)[C@@H]1O)[C@@]1(C)CC(=O)C(O)=C(C)[C@@H]1C[C@H]3OC(=O)[C@H](OC(=O)/C=C(\C)C(C)C)[C@@H]24` was tested, and the result_ITMP was -3.12%.
`c1cnc2c([O][Ga]([O]c3cccc4cccnc34)[O]c3cccc4cccnc34)cccc2c1` showed a result_ITMP of 5.3%.
`COc1cc2ncc(-c3ccccc3)nc2cc1OC` gave a result_ITMP of -10.1%.
For `Cc1onc(-c2c(F)cccc2Cl)c1C(=O)N[C@@H]1C(=O)N2[C@@H]1SC(C)(C)[C@@H]2C(=O)[O-]`, the result_ITMP was -6.63%.
`CN(CCOc1ccc(NS(C)(=O)=O)cc1)CCc1ccc(NS(C)(=O)=O)cc1` showed a result_ITMP of -1.68%.
Compound `CCCCN(CCCC)CCCOC(=O)c1ccc(N)cc1` has a result_ITMP of 4.87%.
Compound `CC(C)Oc1ccc(-c2nc(-c3cccc4c3CC[C@@H]4NCCO)no2)cc1C#N` has a result_ITMP of 39.4%.
In the case of `OCCNC1CCCc2c1[nH]c1ccc(-c3ccccc3)cc21` (centres unmarked), the result_ITMP is reported as 89.4%.
For `O=C([O-])C(O)Cc1ccc(O)c(O)c1` (centres unmarked), the result_ITMP was 1.45%.
`COc1ccc(Cc2nc(=O)c3c(C)nc([C@@H](CCCc4ccccc4)[C@@H](C)O)n3[nH]2)cc1OC` showed a result_ITMP of 0.34%.
`Cc1ccc(C(=O)Nc2ccc(S(=O)(=O)[O-])c3cc(S(=O)(=O)[O-])cc(S(=O)(=O)[O-])c23)cc1NC(=O)c1cccc(NC(=O)Nc2cccc(C(=O)Nc3cc(C(=O)Nc4ccc(S(=O)(=O)[O-])c5cc(S(=O)(=O)[O-])cc(S(=O)(=O)[O-])c45)ccc3C)c2)c1` showed a result_ITMP of -3.34%.
With `O=S(=O)(NCCNC/C=C/c1ccc(Br)cc1)c1cccc2cnccc12` the result_ITMP was 60.8%.
With `CCCCc1oc2ccc(NS(C)(=O)=O)cc2c1C(=O)c1ccc(OCCCN(CCCC)CCCC)cc1` the result_ITMP was 74.9%.
With `Cn1cc(-c2ccc3ncc(Cc4ccc5ncccc5c4)n3n2)cn1` the result_ITMP was 3.96%.
Work on `COc1ccc(CCN(C)CCCN2CCc3cc(OC)c(OC)cc3CC2=O)cc1OC` yielded a result_ITMP of -1.11%.
`OC(c1cc(C(F)(F)F)nc2c(C(F)(F)F)cccc12)C1CCCCN1` (centres unmarked) was tested, and the result_ITMP was 50%.
Work on `CC1(C)[C@@H]2C[C@H]1[C@@](C)(O)[C@@H](O)C2` yielded a result_ITMP of -2.34%.
`O=c1ccc2[nH]cc(C3=CCNCC3)c2[nH]1` gave a result_ITMP of -1.73%.
Work on `CCc1cccc(CC)c1N=C1NCCN1` yielded a result_ITMP of -5.43%.
For `CCCCC(CC)CCC(CC(C)C)OS(=O)(=O)[O-]` (centres unmarked), the result_ITMP was -1.42%.
With `C[C@@H](Oc1cc(-c2cnn(C3CCNCC3)c2)cnc1N)c1c(Cl)ccc(F)c1Cl` the result_ITMP was 75%.
`CO[C@@H]1[C@@H](OC(N)=O)[C@@H](O)[C@H](Oc2ccc3c([O-])c(NC(=O)c4ccc(O)c(CC=C(C)C)c4)c(=O)oc3c2C)OC1(C)C` gave a result_ITMP of -3.28%.
`C=C[C@H]1C[N@]2CC[C@H]1C[C@@H]2[C@@H](O)c1ccnc2ccc(OC)cc12` showed a result_ITMP of 11.5%.
Compound `COc1cc2ncnc(Nc3ccc(F)c(Cl)c3)c2cc1NC(=O)/C=C/CN1CCCCC1` has a result_ITMP of 19.4%.
With `CN(C)CC[C@@H](c1ccc(Cl)cc1)c1ccccn1` [R4A_0004036_001 / SPE_K39462424] the result_ITMP was 22.6%.
`C[C@]12CCC(=O)C=C1CCC1C2[C@@H](O)C[C@@]2(C)C1CC[C@]2(O)C(=O)COC(=O)CCC(=O)O` (some centres unmarked) gave a result_ITMP of -1.39%.
Work on `O[C@@H]1CCCC[C@H]1N1CCC(c2ccccc2)CC1` (racemic) yielded a result_ITMP of -4.38%.
`Cc1cnc(Nc2ccc(OCCN3CCCC3)cc2)nc1Nc1cccc(S(=O)(=O)NC(C)(C)C)c1` was tested, and the result_ITMP was 122%.
In the case of `O=[N+]([O-])O[C@@H]1CO[C@H]2[C@@H]1OC[C@@H]2O`, the result_ITMP is reported as -9.17%.
Work on `COc1ccccc1N1CCN(CCCCNC(=O)c2ccc(-c3ccc(C(C)=O)cc3)cc2)CC1` yielded a result_ITMP of 6.35%.
In the case of `C[C@@]12C(=O)OC(=O)[C@]1(C)[C@H]1CC[C@@H]2O1`, the result_ITMP is reported as 7.41%.
